# KCNQ2 block: KCNQ2 (rat) channel inhibition; O88943; B-score at 10 µM; CHO-K1 KCNQ2, FluxOR thallium flux, 20 min; active compounds read low; actives 1.1% (n = 310,000);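 active = fluorescence ratio B-score at most minus 3 library SDs, with starting brightness B-score within 2 library SDs, cut at about -5.5 in these data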
# Target sequence (O88943 whole entry, looked up): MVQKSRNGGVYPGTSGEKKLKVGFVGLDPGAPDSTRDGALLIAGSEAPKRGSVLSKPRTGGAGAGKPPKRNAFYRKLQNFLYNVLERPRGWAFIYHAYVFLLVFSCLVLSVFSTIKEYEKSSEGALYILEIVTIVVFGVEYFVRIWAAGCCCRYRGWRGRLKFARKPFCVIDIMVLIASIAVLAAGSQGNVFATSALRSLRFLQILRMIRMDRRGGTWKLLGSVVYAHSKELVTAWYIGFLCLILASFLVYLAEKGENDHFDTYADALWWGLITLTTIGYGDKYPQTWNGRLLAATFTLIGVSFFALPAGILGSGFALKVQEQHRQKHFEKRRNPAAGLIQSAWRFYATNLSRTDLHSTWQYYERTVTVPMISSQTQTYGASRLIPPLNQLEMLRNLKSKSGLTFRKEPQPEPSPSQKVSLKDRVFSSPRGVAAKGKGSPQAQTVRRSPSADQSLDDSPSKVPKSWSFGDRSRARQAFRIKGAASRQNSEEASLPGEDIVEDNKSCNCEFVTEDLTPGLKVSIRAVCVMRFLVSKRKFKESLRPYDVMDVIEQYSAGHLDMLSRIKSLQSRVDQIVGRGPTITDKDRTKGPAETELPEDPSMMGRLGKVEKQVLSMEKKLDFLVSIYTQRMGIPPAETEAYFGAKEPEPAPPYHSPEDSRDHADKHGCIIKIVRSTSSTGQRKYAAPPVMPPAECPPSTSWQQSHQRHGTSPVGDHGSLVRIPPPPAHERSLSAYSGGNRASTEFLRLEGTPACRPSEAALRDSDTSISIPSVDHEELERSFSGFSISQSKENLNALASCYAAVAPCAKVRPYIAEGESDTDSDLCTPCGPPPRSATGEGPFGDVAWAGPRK
# KCNQ2 pot: potentiators of rat KCNQ2 potassium channel; CHO-K1 KCNQ2, FluxOR thallium flux fluorescence; active compounds read high; B-score at 10 µM; O88943; actives 0.54% (n = 310,000);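 active = fluorescence ratio B-score at least 3 SD of library B-scores, with initial fluorescence B-score within 3 of them, cut at about 5.3 in these data; same plate scores as AID 2156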;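 also: B-score of peak minus minimum over baseline fluorescence ratio after K+ and Tl+ stimulus; positive B-score means potentiation of KCNQ2 with more thallium influx and brighter signal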
# Starred values were filed as active, the others as inactive; i = inactive; . = no result given. In the library only some 1.6% were active in any assay of this set; here they are far more common.
SMILES,KCNQ2 block,KCNQ2 pot
C=CCn1c(=S)[nH]c2cc(-c3ccccc3)sc2c1=O,i,2.8
Cn1cc(Br)c(C(=O)NNC(=O)Nc2ccccc2C(F)(F)F)n1,i,.
Cc1ccc(C2(CCNCc3ccco3)CCOC(C(C)C)C2)cc1 (stereo not given),i,.
Cc1ccccc1-c1nc2ccccc2c(=O)n1/N=C/c1ccc([N+](=O)[O-])cc1,i,.
Cc1ccc(CN(CC(O)COc2cccc3[nH]cc(C)c23)C(C)(C)C)cc1 (stereo not given),-6.7*,-6.7
CC(C)CN(C(=O)COC(=O)C(C)N1C(=O)c2ccccc2C1=O)c1c(N)n(Cc2ccccc2)c(=O)[nH]c1=O (stereo not given),i,0.71
O=C(CCCc1ccccc1)NCc1ccc(Cl)cc1,i,.
COC(=O)c1c(-c2ccc(Br)cc2)csc1NC(=O)Cc1ccc(OC)c(OC)c1,i,.
CCOC(=O)C(C)(C)N(Cc1ccccc1C)S(=O)(=O)c1ccc(Cl)c([N+](=O)[O-])c1,-7.2*,-7.2
COc1ccccc1C1CC(c2cccs2)=Nc2ccccc2S1 (stereo not given),i,.
OC(CC#CCN1CCCC1)(c1ccccc1)c1ccccc1,i,.
S=c1nc(-c2ccccc2)[nH]n1-c1ccccc1,i,18*
Cn1cnc(S(=O)(=O)N2CCN(c3cccc(C(F)(F)F)c3)CC2)c1,i,2.9
CCc1ccc2c(c1)C1(C(=O)N2)N2CCCC2C(C(=O)c2ccc3ccccc3c2)C12C(=O)Nc1ccccc12 (stereo not given),i,0.8
CSc1ccc(CNC(=O)C2CCC(=O)N(Cc3cccc(F)c3)C2)cc1 (stereo not given),i,0.25
COc1cc(/C=C/C(=O)c2ccc3c(c2)OCCO3)cc(Br)c1OCC(=O)N(C)C,i,.
O=C(NCc1ccc2c(c1)OCO2)C1CCN(S(=O)(=O)c2ccc(Br)s2)CC1,i,17*
CCCc1nc2oc3c(Cl)ncnc3c2c2c1CCCC2,i,0.39
CCCC(O)(c1ccc(OC)cc1)C(CN1CCOCC1)c1ccc(Cl)cc1 (stereo not given),i,5.2
Cc1ccc(-c2nc(CSCC(=O)N3CCN(c4ccccn4)CC3)c(C)o2)cc1,i,.
CCOC(=O)c1sc(NC(=S)NC(=O)c2ccco2)nc1C,i,5.7*
COc1ccccc1NC(=O)OC(C)c1ccc(Cl)cc1 (stereo not given),-5.8*,-5.8
O=C(NCc1ccccc1)C(c1ccccc1)N(Cc1cccs1)C(=O)c1cnccn1 (stereo not given),i,.
COc1cccc(CNC(=O)CCC2CCCN(C(=O)c3cc4ccccc4o3)C2)c1 (stereo not given),-6.4*,-6.4
Cc1ccc(NC(=O)COC(=O)[C@H](C)NC(N)=O)c(C)c1,i,.
SMILES,KCNQ2 block,KCNQ2 pot
Cc1nc(=S)c2ccccc2[nH]1,i,1.1
CCN(CC)S(=O)(=O)c1cc(NC(=O)CN2C(=O)NC3(CCCc4ccccc43)C2=O)ccc1C (stereo not given),-5.8*,-5.8
Cc1ccccc1N(C(=O)CNC(=O)c1ccco1)C(C(=O)NC1CCCC1)c1ccncc1 (stereo not given),i,.
Cc1ccc(-c2cc(-c3ccc(C)o3)nc(N)c2C#N)cc1,i,.
CCCN(CCC)S(=O)(=O)c1ccc(C(=O)Nc2nc(-c3ccccc3)c(C(=O)OCC)s2)cc1,i,.
O=C(CN(Cc1ccco1)S(=O)(=O)c1cccs1)Nc1ccccc1C(F)(F)F,-7*,-7
N#Cc1ccccc1NC(=O)CSC1=Nc2ccccc2C2CC=NN12 (stereo not given),i,.
CCOC(=O)CNC(=O)C12CC3CC(CC(C3)C1)C2,i,0.43
CCOC(=O)CN1N=C(c2ccc(Cl)cc2)CCC1=O,i,0.35
COc1ccc(-n2c(SCC(=O)N3CCC(C(=O)O)CC3)nc3ccccc3c2=O)cc1OC,i,.
CCn1cnc2c1c(=O)n(Cc1cccc([N+](=O)[O-])c1)c(=O)n2Cc1ccccc1,i,0.22
Cc1ccc(NCc2nnc(SCC(=O)c3ccccc3)o2)c(C)c1,i,.
CSCCC(NC(=O)COc1ccccc1)C(=O)N1CCN(c2ccccc2O)CC1 (stereo not given),-6.2*,-6.2
OC(c1cc(-c2ccc(Cl)cc2)nc2ccccc12)C1CCCCN1 (stereo not given),-7.3*,-7.3
CCN(CC)c1ccc(S(=O)(=O)N2CCOCC2)cc1NC(=O)CN1C(=O)NC2(CCC(C)CC2)C1=O (stereo not given),i,.
Cc1ccc(C)n1-c1sc2c(c1C#N)CCCC2,-5.9*,-5.9
Cc1ccc(S(=O)(=O)NC(=O)Nc2c(C)cccc2C)cc1,i,0.14
Cc1ccc(S(=O)(=O)N2CCCCC2CCNC(=O)C(=O)NCC2CCCO2)cc1 (stereo not given),i,.
COC(=O)c1cn(NC(=O)C2CCC(C)CC2)c(=O)c2ccccc12 (stereo not given),i,.
Cn1c(N)c(C(=O)COC(=O)c2ncc(Cl)c(Cl)c2Cl)c(=O)n(C)c1=O,i,.
Cc1ccc(NC(=O)c2ccc(NCCN)c([N+](=O)[O-])c2)cc1,i,.
COc1ccc(NC(=O)CN2CCCCCC2)cc1OC,i,1.2
COc1ccc(CCn2ccc(O)c(Cc3c(F)cccc3Cl)c2=O)cc1OC,i,1.2
O=C(/C=C/c1cn(CC(O)CN2CCCCC2)c2ccccc12)c1cccs1 (stereo not given),i,.
C[C@H](NC(CCc1ccccc1)C(=O)O)C(=O)N1CCC[C@H]1C(=O)O (stereo not given in full),i,.
SMILES,KCNQ2 block,KCNQ2 pot
COc1ccc(Cn2c(=O)[nH]c3cc(C(=O)N4CCN(Cc5ccccc5)CC4)ccc3c2=O)cc1,i,.
Cc1ccccc1CSc1ccc(-c2ccc3c(c2)OCO3)nn1,-5.8*,-5.8
Cc1ccc(C)c(N(CC(=O)Nc2ccccc2C(=O)NCc2ccco2)S(=O)(=O)c2ccccc2)c1,i,.
CCOC(=O)C1=NN(c2cccc(Cl)c2)C2=NC(C)=C(C(=O)OC)C(c3cccs3)N12 (stereo not given),-5.7*,-5.7
CCNC(=O)N(C)c1nncnc1C(=O)NC,i,1.5
COc1cc(C2=NOC(C(=O)N3CCCCCC3)C2)cc(OC)c1OC (stereo not given),-6.6*,-6.6
CCOC(=O)c1c(NC(=O)CSc2nc3cc(Cl)ccc3c(=O)n2Cc2ccco2)sc(C(=O)N(C)C)c1C,i,.
COc1cccc(N2CCN(C(=O)c3cccn4c(=O)c5c(C)c(C)sc5nc34)CC2)c1,i,.
CCOc1ccc(S(=O)(=O)N2CCN(Cc3ccc4c(c3)OCO4)CC2)cc1C,i,.
O=C(c1ccc2[nH]c(=O)c(=O)[nH]c2c1)N1CCc2ccccc2C1,i,.
CCCC(=O)c1ccc(O)cc1O,i,.
Cc1nn(C(C)(C)C)c(OC(=O)c2cccs2)c1Sc1ccccc1,-8*,-8
CC1CC(C)(C)N(C(=O)CSc2ccc(-c3ccc(F)cc3)nn2)c2ccccc21 (stereo not given),-5.7*,-5.7
COc1ccc(OCC(=O)NC(=S)N2CCCc3ccccc32)cc1,i,.
COc1cc(CNCc2ccccn2)ccc1OCC(N)=O,i,1.8
O=c1c(-c2ccccc2)c(-c2ccccc2)oc2cc(O)cc(O)c12,-5.8*,-5.8
Cc1ccc(NC(=O)CCCC2CCCCC2)c(O)c1,i,2.8
O=C(CCc1nnc(-c2ccsc2)o1)NCc1ccccc1OC(F)(F)F,-6.3*,-6.3
COc1ccc2c(c1)C(C)CC(C)(C)N2C(=O)Nc1ccccc1 (stereo not given),i,.
CC1(C)C2CCC1(CS(=O)(=O)NCc1ccc(Cl)cc1Cl)C(=O)C2 (stereo not given),-5.9*,-5.9
O=C(CCl)N1CCN(CC(=O)N2CCCC2)CC1,i,1.1
O=C(Nc1ccc(F)cc1)C(NC1CCCCC1)c1ccccc1 (stereo not given),-6*,-6

# High-throughput results deposited in PubChem by Johns Hopkins Ion Channel Center.
